Assay results: ChEMBL document CHEMBL2218924, “A broad activity screen in support of a chemogenomic map for kinase signalling research and drug discovery” (Biochem J, 2013)

Experiments:
[1] = target: T1, cGMP-dependent protein kinase 1 (Homo sapiens) (UniProt Q13976); conditions: at 1 µM
T1 sequence (whole entry): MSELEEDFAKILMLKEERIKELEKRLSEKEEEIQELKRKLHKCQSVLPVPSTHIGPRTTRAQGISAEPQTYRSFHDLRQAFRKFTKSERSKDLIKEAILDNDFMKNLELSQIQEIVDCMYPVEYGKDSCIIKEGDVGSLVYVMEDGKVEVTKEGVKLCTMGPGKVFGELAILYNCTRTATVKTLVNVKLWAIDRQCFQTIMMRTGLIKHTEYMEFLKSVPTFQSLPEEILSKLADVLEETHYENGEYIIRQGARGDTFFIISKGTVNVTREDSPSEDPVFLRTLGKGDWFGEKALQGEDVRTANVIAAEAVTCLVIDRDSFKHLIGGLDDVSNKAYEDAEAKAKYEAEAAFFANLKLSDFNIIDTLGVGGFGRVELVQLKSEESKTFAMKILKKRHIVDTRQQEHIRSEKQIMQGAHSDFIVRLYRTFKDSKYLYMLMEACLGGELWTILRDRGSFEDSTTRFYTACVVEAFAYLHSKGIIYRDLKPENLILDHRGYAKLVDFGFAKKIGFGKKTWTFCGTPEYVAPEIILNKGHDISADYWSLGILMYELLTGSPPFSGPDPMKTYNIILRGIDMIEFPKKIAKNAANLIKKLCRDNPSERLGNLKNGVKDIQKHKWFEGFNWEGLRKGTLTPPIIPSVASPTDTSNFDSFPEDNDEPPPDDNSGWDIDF

[2] = target: T1, cGMP-dependent protein kinase 1 (Homo sapiens); conditions: at 10 µM
[3] = target: T1, cGMP-dependent protein kinase 1 (Homo sapiens); conditions: at 1 µM; remark: listed apart in the source
[4] = target: T1, cGMP-dependent protein kinase 1 (Homo sapiens); conditions: at 10 µM; remark: listed apart in the source
[5] = target: T2, MAP kinase-activated protein kinase 5 (Homo sapiens) (UniProt Q8IW41); conditions: at 1 µM
T2 sequence (whole entry): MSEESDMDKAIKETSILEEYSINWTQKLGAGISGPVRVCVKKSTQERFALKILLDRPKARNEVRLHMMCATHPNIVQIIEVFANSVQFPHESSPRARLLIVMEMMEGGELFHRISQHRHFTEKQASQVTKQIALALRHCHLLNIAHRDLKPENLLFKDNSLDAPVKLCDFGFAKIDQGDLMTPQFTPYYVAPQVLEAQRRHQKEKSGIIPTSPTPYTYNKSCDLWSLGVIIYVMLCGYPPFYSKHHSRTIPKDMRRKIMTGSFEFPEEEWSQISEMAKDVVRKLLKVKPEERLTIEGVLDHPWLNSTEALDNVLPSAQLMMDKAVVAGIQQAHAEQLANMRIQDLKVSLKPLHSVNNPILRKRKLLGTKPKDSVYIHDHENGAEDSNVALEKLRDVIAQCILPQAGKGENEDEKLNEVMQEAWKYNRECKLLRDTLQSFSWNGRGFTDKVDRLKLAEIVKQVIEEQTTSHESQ

[6] = target: T2, MAP kinase-activated protein kinase 5 (Homo sapiens); conditions: at 10 µM
[7] = target: Serine/threonine-protein kinase N2 (Homo sapiens) (UniProt Q16513); conditions: at 1 µM
Chain of Serine/threonine-protein kinase N2 (Homo sapiens) (Q16513 whole entry, looked up): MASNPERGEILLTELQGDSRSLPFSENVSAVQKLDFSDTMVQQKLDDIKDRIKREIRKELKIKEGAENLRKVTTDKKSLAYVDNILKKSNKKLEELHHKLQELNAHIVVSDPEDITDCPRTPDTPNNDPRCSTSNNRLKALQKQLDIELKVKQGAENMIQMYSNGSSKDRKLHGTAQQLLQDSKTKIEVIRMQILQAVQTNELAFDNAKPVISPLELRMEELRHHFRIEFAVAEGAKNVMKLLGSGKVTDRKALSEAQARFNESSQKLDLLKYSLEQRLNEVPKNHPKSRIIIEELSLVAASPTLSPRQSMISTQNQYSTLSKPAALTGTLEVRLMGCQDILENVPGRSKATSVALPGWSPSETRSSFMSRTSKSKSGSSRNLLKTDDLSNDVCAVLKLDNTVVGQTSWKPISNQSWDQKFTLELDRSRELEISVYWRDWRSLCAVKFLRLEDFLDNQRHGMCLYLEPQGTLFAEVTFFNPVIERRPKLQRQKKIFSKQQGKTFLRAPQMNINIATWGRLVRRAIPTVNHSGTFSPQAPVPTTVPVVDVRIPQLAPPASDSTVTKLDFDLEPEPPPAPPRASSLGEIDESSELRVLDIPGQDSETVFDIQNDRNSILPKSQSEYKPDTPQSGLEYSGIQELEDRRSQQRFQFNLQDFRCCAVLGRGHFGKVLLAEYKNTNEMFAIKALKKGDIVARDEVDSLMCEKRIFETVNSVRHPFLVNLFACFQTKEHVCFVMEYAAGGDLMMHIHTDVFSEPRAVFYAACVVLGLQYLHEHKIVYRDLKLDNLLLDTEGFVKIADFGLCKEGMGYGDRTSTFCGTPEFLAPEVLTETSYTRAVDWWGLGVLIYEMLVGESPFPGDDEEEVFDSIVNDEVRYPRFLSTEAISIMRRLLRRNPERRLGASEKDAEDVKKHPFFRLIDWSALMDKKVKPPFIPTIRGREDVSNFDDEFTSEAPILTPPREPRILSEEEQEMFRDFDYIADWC

[8] = target: Serine/threonine-protein kinase N2 (Homo sapiens) (UniProt Q16513); conditions: at 10 µM
[9] = target: Serine/threonine-protein kinase pim-1 (Homo sapiens) (UniProt P11309); conditions: at 1 µM
Chain of Serine/threonine-protein kinase pim-1 (Homo sapiens) (P11309 whole entry, looked up): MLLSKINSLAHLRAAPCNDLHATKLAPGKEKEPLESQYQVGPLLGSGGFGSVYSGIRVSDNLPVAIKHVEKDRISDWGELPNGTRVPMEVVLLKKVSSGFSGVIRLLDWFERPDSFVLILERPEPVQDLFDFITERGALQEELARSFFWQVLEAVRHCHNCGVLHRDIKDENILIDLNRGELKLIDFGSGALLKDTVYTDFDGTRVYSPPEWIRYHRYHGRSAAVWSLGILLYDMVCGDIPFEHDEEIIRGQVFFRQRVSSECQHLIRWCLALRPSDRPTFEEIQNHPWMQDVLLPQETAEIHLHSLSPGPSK

[10] = target: Serine/threonine-protein kinase pim-1 (Homo sapiens) (UniProt P11309); conditions: at 10 µM
[11] = target: Serine/threonine-protein kinase PLK1 (Homo sapiens) (UniProt P53350); conditions: at 1 µM
Chain of Serine/threonine-protein kinase PLK1 (Homo sapiens) (P53350 whole entry): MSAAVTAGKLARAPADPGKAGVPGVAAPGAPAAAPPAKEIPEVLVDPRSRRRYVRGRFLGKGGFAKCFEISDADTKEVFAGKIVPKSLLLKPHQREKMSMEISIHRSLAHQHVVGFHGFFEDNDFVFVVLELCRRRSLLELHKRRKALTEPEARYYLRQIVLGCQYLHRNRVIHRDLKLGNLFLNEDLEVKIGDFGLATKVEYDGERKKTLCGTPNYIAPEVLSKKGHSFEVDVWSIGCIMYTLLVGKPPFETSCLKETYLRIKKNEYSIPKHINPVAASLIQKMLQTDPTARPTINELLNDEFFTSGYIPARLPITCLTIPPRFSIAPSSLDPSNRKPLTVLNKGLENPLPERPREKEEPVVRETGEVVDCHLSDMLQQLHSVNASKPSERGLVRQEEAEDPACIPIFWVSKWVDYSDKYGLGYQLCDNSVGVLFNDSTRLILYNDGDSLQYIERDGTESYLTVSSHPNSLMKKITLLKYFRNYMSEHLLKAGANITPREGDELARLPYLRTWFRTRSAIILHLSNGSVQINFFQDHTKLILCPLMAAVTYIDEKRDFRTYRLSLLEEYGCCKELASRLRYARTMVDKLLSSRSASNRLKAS

[12] = target: Serine/threonine-protein kinase PLK1 (Homo sapiens) (UniProt P53350); conditions: at 10 µM
[13] = target: Serine/threonine-protein kinase pim-3 (Homo sapiens) (UniProt Q86V86); conditions: at 1 µM
[14] = target: Serine/threonine-protein kinase pim-3 (Homo sapiens) (UniProt Q86V86); conditions: at 10 µM
[15] = target: Tyrosine-protein kinase FRK (Homo sapiens) (UniProt P42685); conditions: at 1 µM
Chain of Tyrosine-protein kinase FRK (Homo sapiens) (P42685 whole entry, canonical isoform): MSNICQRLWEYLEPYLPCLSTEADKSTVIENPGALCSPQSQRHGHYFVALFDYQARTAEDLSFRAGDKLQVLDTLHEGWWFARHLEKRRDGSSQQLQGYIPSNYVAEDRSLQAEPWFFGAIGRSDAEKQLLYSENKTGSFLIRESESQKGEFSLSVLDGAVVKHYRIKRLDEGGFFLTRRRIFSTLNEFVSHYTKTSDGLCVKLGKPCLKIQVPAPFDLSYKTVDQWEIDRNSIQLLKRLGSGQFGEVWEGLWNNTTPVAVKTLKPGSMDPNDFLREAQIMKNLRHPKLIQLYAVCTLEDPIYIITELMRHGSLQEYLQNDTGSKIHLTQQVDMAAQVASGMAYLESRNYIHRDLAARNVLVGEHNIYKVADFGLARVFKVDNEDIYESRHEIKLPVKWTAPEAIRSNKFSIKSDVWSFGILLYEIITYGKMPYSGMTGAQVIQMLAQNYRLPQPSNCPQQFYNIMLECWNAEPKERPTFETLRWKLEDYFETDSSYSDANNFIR

[16] = target: Tyrosine-protein kinase FRK (Homo sapiens) (UniProt P42685); conditions: at 10 µM
[17] = target: T3, Phosphorylase b kinase gamma catalytic chain, liver/testis isoform (Homo sapiens) (UniProt P15735); conditions: at 10 µM
T3 sequence (whole entry): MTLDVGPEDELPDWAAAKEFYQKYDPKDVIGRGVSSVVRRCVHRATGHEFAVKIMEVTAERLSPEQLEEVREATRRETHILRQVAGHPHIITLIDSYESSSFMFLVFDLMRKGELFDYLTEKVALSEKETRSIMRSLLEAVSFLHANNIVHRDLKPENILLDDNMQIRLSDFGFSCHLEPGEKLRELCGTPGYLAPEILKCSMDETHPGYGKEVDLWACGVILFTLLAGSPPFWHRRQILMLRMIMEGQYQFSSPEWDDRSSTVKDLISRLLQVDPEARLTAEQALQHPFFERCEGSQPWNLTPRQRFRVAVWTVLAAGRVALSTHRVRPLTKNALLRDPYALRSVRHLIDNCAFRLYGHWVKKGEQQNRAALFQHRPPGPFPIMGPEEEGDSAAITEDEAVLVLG

[18] = target: Serine/threonine-protein kinase pim-2 (Homo sapiens) (UniProt Q9P1W9); conditions: at 1 µM
Chain of Serine/threonine-protein kinase pim-2 (Homo sapiens) (Q9P1W9 whole entry, looked up, canonical isoform): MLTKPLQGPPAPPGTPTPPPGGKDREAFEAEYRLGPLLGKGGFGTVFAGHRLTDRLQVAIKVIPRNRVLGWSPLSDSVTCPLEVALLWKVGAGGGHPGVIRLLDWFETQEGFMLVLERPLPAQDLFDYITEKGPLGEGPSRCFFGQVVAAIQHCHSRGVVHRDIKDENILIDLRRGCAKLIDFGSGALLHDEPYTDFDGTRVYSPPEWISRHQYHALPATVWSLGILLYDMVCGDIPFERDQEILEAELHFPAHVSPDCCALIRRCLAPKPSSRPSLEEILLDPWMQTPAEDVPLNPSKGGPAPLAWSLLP

[19] = target: Serine/threonine-protein kinase pim-2 (Homo sapiens) (UniProt Q9P1W9); conditions: at 10 µM
[20] = target: T3, Phosphorylase b kinase gamma catalytic chain, liver/testis isoform (Homo sapiens); conditions: at 1 µM

| Compound | residual activity [1] | residual activity [2] | residual activity [3] | residual activity [4] | residual activity [5] | residual activity [6] | residual activity [7] | residual activity [8] | residual activity [9] | residual activity [10] | residual activity [11] | residual activity [12] | residual activity [13] | residual activity [14] | residual activity [15] | residual activity [16] | residual activity [17] | residual activity [18] | residual activity [19] | residual activity [20] |
| --- | --- | --- | --- | --- | --- | --- | --- | --- | --- | --- | --- | --- | --- | --- | --- | --- | --- | --- | --- | --- |
| COc1ccc(-c2cnc3c(-c4ccsc4)cnn3c2)cc1 | 88% | 90% | 99% | 99% | 93% | 84% | 95% | 130% | 76% | 70% | 95% | 71% |  |  |  |  |  |  |  |  |
| Oc1cccc(-c2nc(N3CCOCC3)c3oc4ncccc4c3n2)c1 | 120% |  |  | 90% | 98% |  |  |  | 88% | 86% |  |  | 98% | 98% |  |  |  |  |  |  |
| O=C(NC(NC(=S)Nc1ccc(F)c([N+](=O)[O-])c1)C(Cl)(Cl)Cl)C(c1ccccc1)c1ccccc1 (configuration not stated) | 96% | 92% | 97% | 73% | 87% | 49% | 94% | 102% | 102% | 67% | 102% | 98% |  |  | 71% | 47% | 90% | 90% | 70% |  |
| CSc1nc(-c2ccc(F)cc2)c(-c2ccnc(NC(C)c3ccccc3)c2)[nH]1 (configuration not stated) | 85% | 86% |  | 84% |  |  |  | 94% | 85% | 53% |  |  |  |  | 90% | 94% |  |  |  |  |
| O=C(Nc1nc2ccccc2n1CCN1CCOCC1)c1cccc([N+](=O)[O-])c1 | 100% | 101% | 83% | 88% |  |  | 78% | 115% |  |  |  |  |  |  |  |  |  | 100% | 78% |  |
| CCCC(=O)Oc1ccc2[nH]c(C(=O)c3cc4ccccc4[nH]3)cc2c1 | 101% | 127% | 79% | 78% | 72% | 44% | 86% | 93% | 101% | 121% | 86% | 58% | 93% | 96% | 92% | 85% | 96% |  | 98% | 95% |
| O=C1C(Cl)=C(N2C(=O)CCC2=O)C(=O)c2ccccc21 | 95% | 96% | 101% | 88% |  | 98% | 86% | 79% | 84% | 82% | 74% | 85% | 84% | 84% | 88% | 96% |  | 131% | 99% |  |
| COc1cc2nccc(Oc3ccc(NC(=S)NC(=O)c4ccccc4C)cc3)c2cc1OC | 97% | 97% | 69% | 66% | 70% | 79% | 90% | 88% | 102% | 99% | 83% | 65% | 89% | 87% | 6% | 1% | 45% | 97% |  | 61% |
| COc1ccc2c(c1)c(C1=C(c3c[nH]c4ccccc34)C(=O)NC1=O)cn2CCCN(C)C |  | 28% | 64% | 22% |  |  | 68% | 25% | 11% | 1% |  |  | 57% | 17% | 97% |  |  | 36% | 9% |  |
| O=C1NC(=O)c2c1c1c3ccccc3[nH]c1n1cncc21 | 82% | 89% | 99% | 70% | 97% | 71% | 69% | 61% | 6% | 2% | 62% | 60% | 14% | 17% | 87% | 63% | 70% | 5% | 0% | 95% |
| CC(C)c1nn(-c2c(Cl)cccc2Cl)c2nc(Cc3ccc(OCCO)cc3)[nH]c(=O)c12 | 103% | 102% | 91% | 48% |  | 73% | 89% | 91% | 104% | 82% | 83% | 81% | 93% | 92% | 72% | 35% | 93% | 131% | 103% |  |
| O=C(CCCc1ccc(-c2ccccc2F)cc1)Nc1ccc(O)cc1 | 98% | 100% | 97% | 72% |  | 64% | 100% | 79% | 100% | 97% | 93% | 103% | 96% | 97% | 97% | 112% | 112% |  | 139% | 109% |
| CCCCc1c(-c2ccc(OC)cc2)[nH]c2nccnc12 |  | 116% | 107% |  | 73% | 108% | 88% | 76% | 109% | 88% | 81% |  | 104% | 113% | 60% | 51% | 109% | 112% | 104% | 113% |
